Several values for one entry are separate records, joined by “and”; a condition that tells them apart may be missing. Identical values can stand only once. This is part of a sample that, as a whole, favours compounds with a hit. Of some 83,000 tested, about 20% had one in any assay.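 Single-concentration screen, 48 h exposure, 96-well plates. Endpoint: percent growth. Below 10 = active.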 Activity calls are given as the source filed them.
What was measured:
Assay in all cases: NCI-60 one-dose screen, 48 h (100 = growth as untreated, 0 = no growth, -100 = all killed)
Settings in all cases: 10 µM unless noted
[1] = test system: NCI-H23 lung
[2] = test system: NCI-H226 lung
[3] = test system: HOP-62 NSCLC
[4] = test system: NCI-H460 lung
[5] = test system: HOP-92 NSCLC
[6] = test system: NCI-H522 lung
[7] = test system: 786-0 renal
[8] = test system: COLO 205 colon
[9] = test system: DU-145 prostate
[10] = test system: K-562 leukemia
[11] = test system: MALME-3M melanoma
[12] = test system: MDA-MB-231 breast
[13] = test system: RXF 393 renal
[14] = test system: SF-268 CNS
[15] = test system: SF-295 CNS
[16] = test system: SF-539 CNS
[17] = test system: UACC-257 melanoma
[18] = test system: M14 melanoma
[19] = test system: A549/ATCC NSCLC
[20] = test system: NCI-H322M lung

| Compound | growth [1] | growth [2] | growth [3] | growth [4] | growth [5] | growth [6] | growth [7] | growth [8] | growth [9] | growth [10] | growth [11] | growth [12] | growth [13] | growth [14] | growth [15] | growth [16] | growth [17] | growth [18] | growth [19] | growth [20] |
| --- | --- | --- | --- | --- | --- | --- | --- | --- | --- | --- | --- | --- | --- | --- | --- | --- | --- | --- | --- | --- |
| Cc1ccc(S(=O)(=O)Nc2nc3ccccc3nc2Nc2ccc3nsnc3c2)cc1 | 48.7% (inactive) and 37.8% (inactive) | 72.9% (inactive) and 72.7% (inactive) | 48.5% (inactive) and 84.9% (inactive) | 32.1% (inactive) and 29.2% (inactive) | 6.25% (active) | 34.8% (inactive) and 23.3% (inactive) | 46.9% (inactive) and 45.1% (inactive) | 44.5% (inactive) and 76% (inactive) | 71.2% (inactive) and 62.5% (inactive) | 32.8% (inactive) and 35.3% (inactive) | 33.3% (inactive) and 9.84% (active) | 73.7% (inactive) and 68.8% (inactive) | 80.3% (inactive) and 87.8% (inactive) | 52.2% (inactive) and 54.5% (inactive) | 25.2% (inactive) and 26.7% (inactive) | 63.9% (inactive) and 60.8% (inactive) | 27% (inactive) and 54.4% (inactive) | 48% (inactive) and 49.6% (inactive) |  |  |
| Clc1ccc(SSc2ccc(Cl)cc2)cc1 | 94.1% (inactive) and 85.5% (inactive) | 104% (inactive) and 79.5% (inactive) | 102% (inactive) and 98% (inactive) | 98.1% (inactive) and 79.5% (inactive) | 76% (inactive) and 74.2% (inactive) | 87.9% (inactive) and 81.8% (inactive) | 96.5% (inactive) and 66.8% (inactive) |  | 103% (inactive) and 109% (inactive) | 100% (inactive) | 95% (inactive) and 119% (inactive) | 107% (inactive) and 62.2% (inactive) | 96.1% (inactive) and 86% (inactive) | 94.4% (inactive) and 72.4% (inactive) | 103% (inactive) and 93.8% (inactive) | 99.5% (inactive) and 88.7% (inactive) | 91.5% (inactive) and 98.3% (inactive) | 93.6% (inactive) and 94.1% (inactive) | 95.9% (inactive) and 46.9% (inactive) |  |
| COc1ccc2c(=O)cc(-c3ccccc3)[nH]c2c1 | 34.4% (inactive) and 16.5% (inactive) | 57.3% (inactive) and 23.8% (inactive) | 30.1% (inactive) and 21.2% (inactive) | 6.58% (active) and 4.24% (active) | 53.8% (inactive) | -20% (active) and -68.2% (active) | 35.3% (inactive) and -14.1% (active) |  | 15% (inactive) and 19.1% (inactive) | 9.54% (active) and -12.9% (active) | 40.7% (inactive) and 47.9% (inactive) | 29.9% (inactive) and 29.1% (inactive) | 7.41% (active) | 45.3% (inactive) and 43.1% (inactive) | -8.08% (active) and 2.52% (active) | -5.99% (active) and -23.9% (active) | 65.2% (inactive) and 30.5% (inactive) |  | 22.6% (inactive) and 13.9% (inactive) |  |
| CNC(=O)c1cccnc1 |  | 107% (inactive) |  | 109% (inactive) | 109% (inactive) | 91.4% (inactive) | 99.6% (inactive) | 121% (inactive) | 116% (inactive) |  | 86.8% (inactive) | 102% (inactive) | 114% (inactive) | 103% (inactive) | 100% (inactive) | 100% (inactive) | 92.4% (inactive) | 104% (inactive) | 92.8% (inactive) |  |
| NC(=S)NS(=O)(=O)c1ccc(N)cc1 |  | 96% (inactive) | 96.7% (inactive) | 109% (inactive) | 103% (inactive) | 102% (inactive) | 105% (inactive) | 108% (inactive) | 125% (inactive) | 103% (inactive) | 96.6% (inactive) | 117% (inactive) | 101% (inactive) | 107% (inactive) | 94.7% (inactive) | 98.7% (inactive) | 101% (inactive) | 106% (inactive) |  |  |
| O=C1c2c(O)cc(O)cc2OC(c2ccc(O)c(O)c2)C1O (stereo not given) |  | 109% (inactive) | 110% (inactive) |  | 108% (inactive) |  |  | 119% (inactive) | 132% (inactive) | 104% (inactive) | 118% (inactive) | 106% (inactive) | 124% (inactive) | 111% (inactive) | 119% (inactive) | 107% (inactive) | 107% (inactive) |  | 105% (inactive) | 126% (inactive) |
| CC1(c2ccc3ccccc3c2)CCC(=O)O1 (stereo not given) | 95% (inactive) | 110% (inactive) | 93.5% (inactive) | 112% (inactive) | 106% (inactive) | 91.3% (inactive) | 103% (inactive) |  | 107% (inactive) | 86.7% (inactive) | 96.8% (inactive) | 111% (inactive) | 104% (inactive) | 99.7% (inactive) | 107% (inactive) | 95.7% (inactive) | 96.5% (inactive) |  | 101% (inactive) |  |
| CC12CCC(CC1)C(C)(C)O2 |  | 104% (inactive) | 110% (inactive) | 118% (inactive) | 105% (inactive) | 95% (inactive) | 94.5% (inactive) | 110% (inactive) | 110% (inactive) |  | 101% (inactive) | 100% (inactive) | 117% (inactive) | 119% (inactive) | 91% (inactive) | 103% (inactive) | 108% (inactive) | 99.7% (inactive) | 102% (inactive) |  |
| N#CCCOc1ccccc1 |  | 110% (inactive) | 95.3% (inactive) | 105% (inactive) | 84.6% (inactive) | 87.7% (inactive) | 98.2% (inactive) | 106% (inactive) | 117% (inactive) | 89.6% (inactive) | 95.1% (inactive) | 108% (inactive) | 114% (inactive) | 102% (inactive) | 101% (inactive) | 96.2% (inactive) | 92.6% (inactive) | 97.9% (inactive) |  |  |
| CCN(CC)C(=O)c1cccnc1 |  | 110% (inactive) | 119% (inactive) | 111% (inactive) | 117% (inactive) | 98.9% (inactive) | 99.4% (inactive) | 115% (inactive) | 119% (inactive) |  | 104% (inactive) | 106% (inactive) | 123% (inactive) | 108% (inactive) | 99.8% (inactive) | 99.8% (inactive) | 101% (inactive) | 103% (inactive) |  | 123% (inactive) |
| S=C1SCN(Cc2ccccc2)CN1Cc1ccccc1 | 81.2% (inactive) | 88.8% (inactive) | 100% (inactive) |  | 37.3% (inactive) | 21.5% (inactive) | 49.8% (inactive) | 78.1% (inactive) | 41.8% (inactive) | 46.4% (inactive) | 92.1% (inactive) | 85% (inactive) | 87.1% (inactive) | 73.5% (inactive) | 100% (inactive) | 91.4% (inactive) | 95.2% (inactive) |  |  |  |
| C[N+](C)(C)CN1C(=O)c2ccccc2C1=O | 105% (inactive) | 112% (inactive) | 96% (inactive) | 105% (inactive) |  | 90.9% (inactive) | 104% (inactive) | 104% (inactive) | 113% (inactive) | 92% (inactive) |  | 114% (inactive) | 105% (inactive) | 110% (inactive) |  | 99.5% (inactive) | 97.8% (inactive) | 103% (inactive) | 99.8% (inactive) |  |
| Nc1ccn(C2OC(CO)C(O)C2O)c(=O)n1 (stereo not given) |  |  |  |  |  |  |  |  | 24% (inactive) and 12.2% (inactive) and 114% (inactive) |  |  | 110% (inactive) [middle of 4 runs] | 90.6% (inactive) and 33.4% (inactive) and 134% (inactive) | 35.8% (inactive) and 41.2% (inactive) and 104% (inactive) |  |  |  |  |  |  |
| COc1cc2c(c(OC)c1OC)-c1ccc(OC)c(=O)cc1[C@@H](NC(C)=O)CC2 | 24.4% (inactive) and 29.4% (inactive) and 12.6% (inactive) | 33.9% (inactive) and 13.1% (inactive) and 31% (inactive) | 31.2% (inactive) and 24.6% (inactive) and 20% (inactive) |  | 57.9% (inactive) and 14% (inactive) and 2.37% (active) | 15.4% (inactive) and -6.78% (active) and -64.2% (active) | 17.5% (inactive) and 9.25% (active) and 15.4% (inactive) |  | -26.3% (active) and 0.564% (active) and -28.6% (active) | 9.04% (active) and 10.4% (inactive) and -25.7% (active) | 45.1% (inactive) and 43.1% (inactive) and 39% (inactive) | 16.3% (inactive) and -21.5% (active) and -9.65% (active) | 34% (inactive) and 33.7% (inactive) and 15.3% (inactive) | 33.5% (inactive) and 27.5% (inactive) and 35.1% (inactive) | 2.25% (active) and 12.5% (inactive) and 7.89% (active) | -9.65% (active) and -24.7% (active) and -10.6% (active) | 76.9% (inactive) and 66.3% (inactive) and 24.9% (inactive) | 2.32% (active) and -7.49% (active) and 1.7% (active) | 12.3% (inactive) and 44.9% (inactive) |  |
| CC(C)Cc1ccc(C(C)C(=O)NCc2ccc(Cn3c(=O)sn(CCCCl)c3=O)cc2)cc1 (stereo not given) | 96.7% (inactive) and -59.1% (active) | 106% (inactive) and 32.6% (inactive) | 105% (inactive) and -38.5% (active) | 105% (inactive) and 40.2% (inactive) | 105% (inactive) and -77.6% (active) | 85.5% (inactive) and -52.3% (active) | 101% (inactive) and -71.6% (active) | 66.8% (inactive) and -65% (active) | 95% (inactive) and -78% (active) | 2.16% (active) | 110% (inactive) and -74.2% (active) | 104% (inactive) and -77.2% (active) | -94.2% (active) | 84.8% (inactive) and -40.3% (active) | 97.9% (inactive) and 53.7% (inactive) | 104% (inactive) and -90.3% (active) | 94.4% (inactive) and -21.2% (active) | 94% (inactive) and -58.1% (active) |  |  |
